{
  "source": "PubChem BioAssay (EPA / NIEHS)",
  "note": "Results filed as inconclusive are left out. The source made the active and inactive calls. The calls were made as follows: active = hit-call score of the fitted dose curve at least 0.9, where 1 is the maximum; inconclusive = response in the unintended direction; inactive = score below 0.9.",
  "data": [
    {"assay": "ACEA_ER_AUC_viability: ACEA Biosciences xCELLigence Real-Time Cell Analysis on Estrogen Receptor Agonism for Viability (AID 2283782);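 also: continuous compound exposure with impedance area under curve over 80 h; hit means loss of impedance signal meaning reduced cell growth or viability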", "summary_of_the_method": "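T-47D human breast cells in phenol red-free RPMI1640 with 10% charcoal-stripped FBS were dosed with an 8-point 1:4 dilution series from 100 uM top final concentration, in duplicate. Impedance-based growth was followed for 80 h; AUC analysed versus DMSO.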", "values": [
      {"smiles": "COc1ccc2[nH]cc(CCNC(C)=O)c2c1", "outcome": "inactive"},
      {"smiles": "C1COCO1", "outcome": "inactive"},
      {"smiles": "O=C1CCCCCCCCCCCC(=O)OCCO1", "AC50": "71.8 µM (active)"},
      {"smiles": "CC(C)COC(=O)c1ccccc1", "outcome": "inactive"},
      {"smiles": "CCCCOCCOC(=O)c1ccccc1C(=O)OCCOCCCC", "outcome": "inactive"},
      {"smiles": "CC(C)Cc1ccc(C(C)C(=O)O)cc1", "note": "(stereo unspecified)", "outcome": "inactive"},
      {"smiles": "CC1=CC(C)C(C=O)C(C)C1", "note": "(stereo unspecified) (tested in a mixture with another compound)", "AC50": "50 µM (active)"},
      {"smiles": "CCOC(=O)C(=O)OCC", "outcome": "inactive"},
      {"smiles": "CCCC1CCC(=O)CC1", "outcome": "inactive"},
      {"smiles": "CCCCC/C=C\\C=C\\C(=O)OCC", "AC50": "80.8 µM (active)"},
      {"smiles": "C/C=C(\\C)C(=O)OC/C=C(\\C)CCC=C(C)C", "AC50": "78.2 µM (active)"},
      {"smiles": "CCCCCCCCCCCCOC(C)=O", "outcome": "inactive"},
      {"smiles": "NC(=O)c1cnccn1", "outcome": "inactive"},
      {"smiles": "CCCCCCCCOC(=O)c1ccc(O)cc1", "AC50": "24.7 µM (active)"},
      {"smiles": "O=S(=O)(O)CCCN1CCOCC1", "AC50": "36.6 µM (active)"},
      {"smiles": "CC1=CC[C@@H]2C[C@H]1C2(C)C", "AC50": "18.7 µM (active)"},
      {"smiles": "CC(O)COCC(C)O", "note": "(stereo unspecified)", "outcome": "inactive"},
      {"smiles": "CC(C)(O)CCc1ccccc1", "outcome": "inactive"},
      {"smiles": "CC1(C)CC(N)CC(C)(CN)C1", "note": "(stereo unspecified)", "outcome": "inactive"},
      {"smiles": "CC(C)C(=O)OCC=Cc1ccccc1", "outcome": "inactive"},
      {"smiles": "C=COCC1CCC(COC=C)CC1", "note": "(stereo unspecified)", "outcome": "inactive"},
      {"smiles": "CCCCCCCCCCCCN1CCOCC1", "AC50": "80.3 µM (active)"},
      {"smiles": "CCC(C)(C)c1cc(O)c(C(C)(C)CC)cc1O", "AC50": "72.7 µM (active)"},
      {"smiles": "O=S1(=O)CC(Cl)(Cl)C(Cl)(Cl)C1", "AC50": "1.42 µM (active)"},
      {"smiles": "CCCCN(CCCC)CCCCCCN(CCCC)CCCC", "outcome": "inactive"},
      {"smiles": "Cc1ccccc1S", "outcome": "inactive"},
      {"smiles": "CC1=CC(=O)[C@H]2C[C@@H]1C2(C)C", "AC50": "31 µM (active)"},
      {"smiles": "CC(C)OB(OC(C)C)OC(C)C", "outcome": "inactive"},
      {"smiles": "CC(C)CCOC(=O)CC(C)C", "outcome": "inactive"},
      {"smiles": "CC/C=C\\CCOC(C)OCC", "note": "(stereo unspecified)", "outcome": "inactive"},
      {"smiles": "Cc1cc(N)n(-c2ccccc2)n1", "outcome": "inactive"},
      {"smiles": "O=C(O)c1cccc(Cl)n1", "outcome": "inactive"},
      {"smiles": "C=C/C(C)=C/C/C=C(\\C)CCC=C(C)C", "AC50": "89.9 µM (active)"},
      {"smiles": "O=C(O)c1ccc(C(=O)O)c(C(=O)O)c1", "outcome": "inactive"},
      {"smiles": "O=C(O)c1cc2ccccc2cc1O", "outcome": "inactive"},
      {"smiles": "O=c1cc[nH]cc1", "outcome": "inactive"}
    ]}
  ]
}
